Most compounds without a hit are left out; they make up all but 1.2% or so of the library.
L3MBTL1 block – blocks human L3MBTL1; AlphaScreen L3MBTL1–H3K9me1 peptide binding; Potency, µM (titrated, usually from 57.1 µM), for inactives: at the highest dose activity, negative = inhibition, actives largely listed as inhibitors; 230,000 tested, 0.66% active; AID 485360; further: potency means the concentration at half of the fitted maximal effect; nearly all actives have a fitted effect of over 60% in size
Target sequence (Q9Y468 whole entry, looked up): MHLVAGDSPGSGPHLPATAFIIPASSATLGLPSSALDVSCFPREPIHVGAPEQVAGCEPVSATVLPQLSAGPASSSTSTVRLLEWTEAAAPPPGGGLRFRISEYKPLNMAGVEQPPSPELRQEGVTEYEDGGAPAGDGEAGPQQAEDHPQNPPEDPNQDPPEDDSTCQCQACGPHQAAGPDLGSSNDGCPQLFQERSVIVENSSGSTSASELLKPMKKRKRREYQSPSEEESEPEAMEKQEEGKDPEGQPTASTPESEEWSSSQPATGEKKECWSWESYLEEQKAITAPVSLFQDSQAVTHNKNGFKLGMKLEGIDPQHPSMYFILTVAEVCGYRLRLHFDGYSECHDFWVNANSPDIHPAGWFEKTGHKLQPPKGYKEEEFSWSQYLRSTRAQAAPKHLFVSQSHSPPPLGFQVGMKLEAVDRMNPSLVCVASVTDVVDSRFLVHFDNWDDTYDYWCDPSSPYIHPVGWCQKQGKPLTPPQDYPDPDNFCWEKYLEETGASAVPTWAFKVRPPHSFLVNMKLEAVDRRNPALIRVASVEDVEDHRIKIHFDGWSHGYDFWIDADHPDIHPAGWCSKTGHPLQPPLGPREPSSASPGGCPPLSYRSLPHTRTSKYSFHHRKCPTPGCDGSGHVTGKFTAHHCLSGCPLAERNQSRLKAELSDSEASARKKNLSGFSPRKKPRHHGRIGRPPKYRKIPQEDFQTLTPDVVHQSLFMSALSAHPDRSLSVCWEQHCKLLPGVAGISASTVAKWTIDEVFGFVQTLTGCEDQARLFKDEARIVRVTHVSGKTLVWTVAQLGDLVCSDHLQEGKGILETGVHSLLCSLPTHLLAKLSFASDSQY
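Read-out is AlphaScreen signal from streptavidin donor and nickel chelate acceptor beads (10 ug/mL final each) bridging L3MBTL1 (50 nM) and biotinylated K9-monomethylated H3(1-15) peptide (75 nM), after 30 min compound exposure at room temperature.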
Six1-Eya2 inh – inhibitors of human Six1/Eya2 interaction | AlphaScreen GST-Six1/His-Eya2 binding, biochemical; hits give low values | 360,000 tested, 0.56% active | activity change, % (concentration not given with the values); in the data active means activity change below about -65%; inconclusive means mostly about -30% to -63%
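AlphaScreen with GST-Six1 and His-Eya2 (5X mix: 250 nM and 500 nM), glutathione donor and nickel acceptor beads; buffer 50 mM Tris pH 8.0, 300 mM NaCl, 1 mM TCEP; 1 h at 37 C in the dark.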
USP2a block – USP2a (human) protease inhibition. Potency, µM (highest dose often 38.3 µM), inactives show at the highest dose activity change, negative = inhibition, hits mostly inhibitors. AID 463254. 330,000 tested, 0.01% active. O75604. USP2 core, Ub-CHOP2 coupled fluorogenic reporter, 485/531;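 further: potency means the concentration at half of the fitted maximal effect; plate controls were DMSO wells for no effect and full inhibition by NEM control for full effect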
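Cell-free coupled assay: 10nM USP2 core preincubated 30min RT with compound in Tris-HCl pH 8.0/CaCl2/CHAPS buffer, then 25nM Ub-CHOP2 and 25nM reporter substrate; fluorescence (Ex 485/Em 531) read after 60min RT, normalized to NEM inhibition, concentration-response curves fitted.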
CtBP-E1A blk – inhibitors of CtBP/E1A interaction; activity change, % (no concentration beside the values); 340,000 tested, 0.49% active; AlphaScreen GST-E1A/His-CtBP binding, 1536-well; hits give low values; in the data active means activity change below about -65%; inconclusive means mostly about -30% to -63%
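AlphaScreen with 125 nM GST-E1A and 125 nM His-CtBP (5X stocks) in Tris pH 8.0, 300 mM NaCl, BSA, Tween 20, TCEP. Compounds preincubated 2 h at 37 deg C, then glutathione donor/nickel acceptor beads added for 1 h at 37 deg C in dark.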
uPA surface inh – inhibitors of cell surface uPA generation; cell surface uPA generation assay, qHTS; Potency, µM (highest dose often 38.3 µM), without a hit: at the highest dose activity change, negative = inhibition, hits mostly inhibitors; 330,000 tested, 0.31% active; AID 540303; active means well fitted inhibition curve with a large enough effect; inconclusive means small, poorly fitted or top-dose-only effect; inactive means no such curve, though single readings can be large or run the other way; tested in mouse RAW 264.7 cells; further: potency means the concentration at half of the fitted maximal effect; nearly all actives have a fitted effect of over 55% in size
Eya2 inh – Eya2 (human) phosphatase inhibition; O00167; recombinant Eya2, OMFP fluorescence dephosphorylation (OMFP is methylfluorescein phosphate); Potency, µM (doses to about 76.9 µM), for the others: at the highest dose activity, negative = inhibition, actives largely listed as inhibitors; 330,000 tested, 0.006% active; AID 488837; further: potency means the concentration at half of the fitted maximal effect
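Eya2 protein (added as 0.2 uM solution) was preincubated with compound for 10 min at ambient temperature in 50 mM HEPES pH 7.5, 50 mM NaCl, 5 uM MgCl2, 0.05% BSA, 1 mM DTT. OMFP (added at 50 uM) then reacted 10 min; fluorescence read at 485/525 nm.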
Numbers without * were called inactive; ? = inconclusive; . = no result given; [ ] = remark or other dose. Unless noted, the call rests on the fitted dose curve; in most records, active means well fitted curve in the direction sought with a large enough effect; inconclusive means small, poorly fitted or top-dose-only effect, or another doubt; inactive means no such curve, though single readings can be large; an effect the other way counts as inactive or inconclusive. Unless noted, on the % scale 0 is the no-effect control and ±100 the full control effect.

SMILES	L3MBTL1 block	Six1-Eya2 inh	USP2a block	CtBP-E1A blk	uPA surface inh	Eya2 inh
COc1ccnc(CSC(N)=Nc2ccccc2C(F)(F)F)c1	-2%	-16	3%	-1	-4%	0%
O=C(N/N=C/C=C\c1ccco1)c1cccs1	6.3µM*	-20	-7%	-1	-6%	-2%
COC(=O)/C(C(C)=O)=C(/C=C/C=C/N(C)C)N(C)C	.	-1	2%	13	-2%	12%
CCn1c(/C=C/c2ccc(O)c(O)c2)nc2ccccc2c1=O	20µM*	-30	-6%	.	?	-4%
COc1cccc(OC)c1C(=O)OCC(=O)NC1CCCCCC1	42%	10	-2%	.	6%	1%
COc1ccc(/C=N/Nc2cc(N3CCOCC3)ncn2)c(OC)c1	7%	-1	0%	?	-4%	5%
Cc1c(Br)c(O)c(Br)c2sc(=O)oc12	35µM*	?	-1%	-10	-7%	?
O=c1cc(-c2ccc(O)c(O)c2)oc2ccc3ccccc3c12	-10%	-2	0%	0	-13%	-36%
O=c1nc(N/N=C/c2ccccn2)cn[nH]1	5µM*	-91*	10%	-91*	-14%	11%
c1ccc(-c2cn(C[C@H]3CC[C@H](Cn4cc(-c5ccccn5)nn4)O3)nn2)nc1	0.28µM*	-92*	1%	-90*	8%	11%
CCC(=O)c1ccc(OC(=O)N2CCOCC2)cc1	-5%	0	0%	.	11%	-1%
Nc1nc2ccccc2n1C(=O)c1ccc(F)cc1	-2%	9	-1%	-8	-14%	2%
O=C(O)c1ccc2ncsc2c1	10µM*	0	6%	4	6%	13%
NCCc1c(-c2ccccc2)n(-c2ccccc2)c2ccccc12	?	-21	-3%	?	2%	-17%
CN1CCN(C2CCN(Cc3ccc(O)c4ncccc34)CC2)CC1	14µM*	.	1%	.	?	3%
CC(=O)/C(=N\Nc1ccccc1Cl)Sc1cccc2cccnc12	-20%	-89*	1%	-92*	-2%	3%
Cc1ccc(NC2=CC(=O)C(=O)c3ccccc32)cc1	?	-20	-5%	?	.	-22%
Cc1sc2ncnc(N/N=C/c3ccc(O)cc3)c2c1C	-7%	?	0%	-1	6%	-7%
CC(=NNc1nc2ccccc2o1)c1cc2ccccc2cn1	.	-93*	.	-66*	-4%	.
COCC1CCN(Cc2cn(C)nc2-c2cccc(Cl)c2)C1 (centres undefined)	3%	8	7%	16	0%	2%
COc1c(O)cc(O)c2c(=O)cc(-c3ccccc3)oc12	-8%	-8	2%	-13	4%	4%
Cc1cccc(NC(=O)CSc2cccc3cccnc23)c1	0%	-81*	2%	.	2%	-3%
O=C(O)c1ccccc1-c1ccc(C=c2sc3nc4cc(Br)cnc4n3c2=O)o1	.	-69*	.	?	.	.
CN1C2CCC1/C(=C\c1ccc(F)cc1)C(=O)/C2=C/c1ccc(F)cc1	-14%	9	1%	-5	-2%	-9%
O=C(CSc1c2c(nc3ccc(Cl)cc13)CCCC2)NCCCN1CCOCC1	.	0	-1%	.	8.9µM*	-6%
SMILES	L3MBTL1 block	Six1-Eya2 inh	USP2a block	CtBP-E1A blk	uPA surface inh	Eya2 inh
Clc1cccc(Cl)c1C1Nc2cccc3cccc(c23)N1	14µM*	-20	-1%	-7	-4%	3%
Cc1cccc(C)c1OCCCN1CCOCC1	.	7	2%	11	8%	0%
CC1Cc2ccccc2N1C(=O)COC(=O)/C=C/c1cccc(F)c1 (centres undefined)	12%	-26	-2%	-90*	-13%	-4%
O=C1NC(=S)S/C1=C\c1ccc(SCc2ccccc2)o1	28µM*	-24	1%	-17	-6%	-1%
COc1ccc(NC(=O)CCNC(=O)C2CCN(S(=O)(=O)c3ccccc3)CC2)cc1OC	.	2	.	1	.	.
O=C(C[C@H]1C[C@H](C(=O)N2CCOCC2)[C@@]2(CCC3CCCC3)c3[nH]c4ccc(Cl)cc4c3CCN2C1=O)NCCCn1ccnc1	-5%	-10	1%	-8	13µM*	-11%
CCC(Nc1ccc(OC)cc1)C(=O)N/N=C/c1ccc([N+](=O)[O-])cc1 (centres undefined)	-6%	-11	2%	-1	1%	-11%
Nc1ccccc1N=Nc1ccccc1N	8.9µM*	?	0%	-79*	?	1%
Cc1ccc(C)c(-n2cc(CNCCc3cnccn3)c(-c3ccccc3)n2)c1	-6%	0	1%	.	-26%	-13%
O=C1C=C(c2ccc3c(c2)OCO3)C[C@@H](c2ccc3c(c2)OCO3)C1	-9%	0	1%	-6	1%	-8%
CC1Cc2ccccc2N1C(=O)c1cc2cccnc2n(C)c1=O (centres undefined)	10%	1	1%	8	-3%	1%
CCCCCN1C=CC(=C2C(=O)c3ccccc3C2=O)C=C1	10%	-1	-1%	.	0.022µM*	2%
S=C(Nc1ccccc1)Nc1nc2ccccc2n1CCOc1ccc(Cl)cc1	11µM*	0	2%	-25	-11%	-6%
CCN1/C(=C/c2ccc3ccccc3[n+]2CC)C=Cc2ccccc21	.	-70*	-15%	?	-17%	-43%
C=C(C)CNC(=S)N=Nc1c(O)[nH]c2ccc([N+](=O)[O-])cc12	-20%	?	0%	-12	1%	0%
S=c1[nH]nc(-c2ccc(Cl)cc2)n1/N=C/C=C/c1ccco1	28µM*	-15	-2%	-6	1%	-4%
O=C(Nc1cccc(S(=O)(=O)NC2=NCCC2)c1)c1cc(=O)[nH]c2ccccc12	0%	2	1%	2	18%	1%
COc1ccc(C(NC(C)=O)c2cc(Cl)c3cccnc3c2O)cc1 (centres undefined)	0%[2.29 µM]	-83*	-2%	-93*	6.3µM*	6%
CC(=NNC(=S)N1CC2CCC(CC2)C1)c1cccc(C)n1	.	-88*	.	-16	-4%	.
O=C(NCCN1CCNCC1)c1ccccc1O	.	9	.	.	-25%	.
Cc1ccc(S(=O)(=O)N2[C@@H](c3ccccc3F)C(C(=O)O)=CC[C@H]2c2ccc(Cl)c(Cl)c2)cc1	-7%	-4	11µM*	2	12%	?
CC(=O)NC(c1ccccc1)c1cc(Cl)c2cccnc2c1O (centres undefined)	-2%	-87*	2%	-91*	-17%	-1%
CC(=O)/C(=N\Nc1ccccc1)Sc1cccc2cccnc12	-4%	-24	3%	?	-3%	-3%

Assay outcomes from PubChem BioAssay.
